The source of these data is PubChem BioAssay AID2283125 (EPA ToxCast).

This test has as its target Tyrosine-protein kinase ABL1 (Homo sapiens) (UniProt P00519). The test can be described thus: NVS_ENZ_hAbl: NovaScreen (NVS) Enzymatic Assay for human ABL proto-oncogene 1, non-receptor tyrosine kinase. The method, then:
NVS_ENZ_hAbl is a biochemical, single-readout assay that uses extracted gene-proteins in a cell-free assay. Measurements were taken 1 hour after chemical dosing in a 96-well plate.NVS_ENZ_hAbl is one of one assay component(s) measured or calculated from the NVS_ENZ_hAbl assay. It is designed to make measurements of enzyme activity, a form of enzyme reporter, as detected with fluorescence intensity signals by Fluorescence and electrophoretic mobility shift technology.Data from the assay component NVS_ENZ_hAbl was analyzed into 1 assay endpoint. This assay endpoint, NVS_ENZ_hAbl, was analyzed in the positive analysis fitting direction relative to DMSO as the negative control and baseline of activity. Using a type of enzyme reporter, loss-of-signal activity can be used to understand changes in the enzymatic activity as they relate to the gene ABL1. Furthermore, this assay endpoint can be referred to as a primary readout, because this assay has produced multiple assay endpoints where this one serves a enzymatic activity function. To generalize the intended target to other relatable targets, this assay endpoint is annotated to the kinase intended target family, where the subfamily is non-receptor tyrosine kinase. […]

Molecules are shown by their SMILES. Inconclusive results are not listed. Active and inactive are the calls of the source. The calls were made as follows: active = hit-call score of the fitted dose curve at least 0.9, where 1 is the maximum; inconclusive = response in the unintended direction; inactive = score below 0.9.

Tyrosine-protein kinase ABL1 (Homo sapiens), sequence (P00519 whole entry, looked up): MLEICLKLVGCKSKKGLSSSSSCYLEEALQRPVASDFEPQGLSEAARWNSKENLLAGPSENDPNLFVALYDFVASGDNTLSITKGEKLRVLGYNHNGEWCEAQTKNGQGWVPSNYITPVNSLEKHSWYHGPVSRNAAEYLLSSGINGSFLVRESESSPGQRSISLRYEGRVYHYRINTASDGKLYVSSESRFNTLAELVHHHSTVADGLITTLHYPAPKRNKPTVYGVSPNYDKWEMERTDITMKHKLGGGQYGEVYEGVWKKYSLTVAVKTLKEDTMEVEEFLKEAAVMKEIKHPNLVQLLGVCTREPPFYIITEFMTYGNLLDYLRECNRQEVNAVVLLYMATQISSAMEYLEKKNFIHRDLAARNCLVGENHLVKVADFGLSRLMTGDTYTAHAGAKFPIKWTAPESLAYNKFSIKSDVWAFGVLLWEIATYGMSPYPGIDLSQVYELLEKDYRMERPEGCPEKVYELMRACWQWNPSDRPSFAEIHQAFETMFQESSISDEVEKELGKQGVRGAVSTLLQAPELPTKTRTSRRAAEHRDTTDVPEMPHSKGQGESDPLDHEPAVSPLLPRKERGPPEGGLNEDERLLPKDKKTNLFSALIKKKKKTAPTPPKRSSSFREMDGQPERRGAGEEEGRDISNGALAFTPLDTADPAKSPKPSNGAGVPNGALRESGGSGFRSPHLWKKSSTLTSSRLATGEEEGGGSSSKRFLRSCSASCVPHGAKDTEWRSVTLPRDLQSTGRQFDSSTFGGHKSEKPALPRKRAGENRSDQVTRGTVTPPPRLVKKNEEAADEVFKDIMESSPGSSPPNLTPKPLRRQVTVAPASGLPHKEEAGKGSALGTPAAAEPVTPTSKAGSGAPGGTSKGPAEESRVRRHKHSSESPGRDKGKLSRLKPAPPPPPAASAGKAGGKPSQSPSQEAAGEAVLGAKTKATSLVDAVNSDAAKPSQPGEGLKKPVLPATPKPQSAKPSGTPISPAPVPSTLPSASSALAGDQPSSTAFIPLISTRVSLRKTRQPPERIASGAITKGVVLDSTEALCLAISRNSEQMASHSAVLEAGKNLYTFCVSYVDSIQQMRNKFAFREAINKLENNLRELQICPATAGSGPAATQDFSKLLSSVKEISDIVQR

With `c1ccc2[nH]c(-c3cscn3)nc2c1`, the call was inactive.

Consider `O=C(Nc1ccc([N+](=O)[O-])cc1Cl)c1cc(Cl)ccc1O`, for which the outcome was inactive.
